# Laboratory results published in ChEMBL document CHEMBL3988442, “University of Dundee, Small-Polar-MMV Screening Library” (2021).
# Among all 66,000 compounds or so, about 960 (1.5%) showed an effect of 50% or more. This excerpt belongs to a sample that is enriched for strong results.
# System: Trypanosoma brucei
# Assay: Trypanosoma brucei 72 hour study
# Type: functional, organism-based
# Parameters: scale not given: in the data most compounds retested in dose-response had high values
smiles,measurement,setting,value
CC(=O)N1[C@H](CN(C)C)C[C@@H]2CN(C(=O)c3ccno3)CC[C@@H]21.O=C(O)C(F)(F)F,Percent Effect,"30.3 µM, […]",5.246%
Cc1nc(C)n(CC2CN(Cc3ccccc3OC(C)C)CCO2)n1 (stereo unspecified),Percent Effect,"30.3 µM, […]",101%
Cc1nc(C)n(CC2CN(Cc3cccc4ccccc34)CCO2)n1 (stereo unspecified),Percent Effect,"30.3 µM, […]",20.23%
Cc1nc(C)n(CC2CN(Cc3ccccc3C#N)CCO2)n1 (stereo unspecified),Percent Effect,"30.3 µM, […]",19.46%
Cn1cc(CN2CCC[C@]3(C[C@@H](Oc4ncccc4F)CO3)C2)cn1.O=C(O)C(F)(F)F.O=C(O)C(F)(F)F,Percent Effect,"30.3 µM, […]",0.8954%
CNC(=O)[C@H]1C[C@@H]2CN(Cc3ccccc3)C[C@H]1O2.O=C(O)C(F)(F)F,Percent Effect,"30.3 µM, […]",0.1079%
CN1CCN(c2ncccn2)CC(C(=O)N(C)C)C1 (stereo unspecified),Percent Effect,"30.3 µM, […]",-26.5%
CN(C)Cc1nc2c(o1)CN(S(=O)(=O)c1cccs1)C2.O=C(O)C(F)(F)F,Percent Effect,"30.3 µM, […]",5.819%
Fc1cccc(-c2noc3c2CN(Cc2cncn2C2CC2)CC3)c1,Percent Effect,"30 µM, 30.03 µM",24.68%
CC(C)c1nc(CN2CCc3onc(-c4cccc(F)c4)c3C2)no1,Percent Effect,"30 µM, 30.03 µM",51.01%
CC(C)Cc1nc(CN2CCc3onc(-c4cccc(F)c4)c3C2)no1,Percent Effect,"30 µM, 30.03 µM",18.46%
CC(C)(C)c1nc(CN2CCc3onc(-c4cccc(F)c4)c3C2)no1,Percent Effect,"30 µM, 30.03 µM",51.86%
Cn1ncc(CN2CCc3onc(-c4cccc(F)c4)c3C2)c1C1CC1,Percent Effect,"30 µM, 30.03 µM",32.05%
CC(C(=O)N(C)C)N1CCc2onc(-c3cccc(F)c3)c2C1 (stereo unspecified),Percent Effect,"30 µM, 30.03 µM",-18.33%
Cn1cc(CNC2CC3(CCN(S(C)(=O)=O)CC3)c3ccccc32)cn1.O=C(O)C(F)(F)F (stereo unspecified),Percent Effect,"30.3 µM, […]",-14.03%
CC(C)c1nnc(N2C[C@@H]3CC[C@H](C2)N(CC2CCC2)C3)s1,Percent Effect,"30 µM, 30.03 µM",-2.589%
CN(C)Cc1cnc(C2CCN(C(=O)c3ccccc3F)C2)[nH]1.Cl (stereo unspecified),Percent Effect,"30.3 µM, […]",3.217%
O=C(Cn1ccc2sccc2c1=O)NCCCc1ccccc1,Percent Effect,"30 µM, 30.03 µM",-11.95%
Cn1cccc1C(=O)N1CCC2(CC1)CC(N1CCOCC1)C2.O=C(O)C(F)(F)F,Percent Effect,"30.3 µM, […]",-54.57%
CCNC(=O)NC1CCC(Oc2ccccc2C#N)CC1 (stereo unspecified),Percent Effect,"30 µM, 30.03 µM",74.2%
CN(C)CCN(C)C(=O)NC1CCC(Oc2ccccc2C#N)CC1 (stereo unspecified),Percent Effect,"30 µM, 30.03 µM",7.047%
CN(C)C1(C(=O)NC2CCC(Oc3ccccc3C#N)CC2)CCC1 (stereo unspecified),Percent Effect,"30 µM, 30.03 µM",-17.82%
CCOCc1ccc(CNc2cncc(-n3cccn3)n2)cc1,Percent Effect,10 µM,-32.35%
CC(NC(=O)C(C)(C)C)c1cc(O)nc(-c2cccnc2)n1 (stereo unspecified),Percent Effect,"30.3 µM, […]",-7.147%
CC(=O)N1CCCN(C(=O)c2csc(-c3ccc(C)cc3C)n2)CC1,Percent Effect,"30 µM, 30.03 µM",20.93%
CC(=O)NCC1CCN(C(=O)c2csc(-c3ccc(C)cc3C)n2)CC1,Percent Effect,"30 µM, 30.03 µM",56.57%
CC(=O)N1CCN(C(=O)c2csc(-c3ccc(C)cc3C)n2)CC1,Percent Effect,10 µM,-21.97%
CN(C)C1CCC2(CCN(Cc3nccn3C)CC2)c2ccccc21.O=C(O)C(F)(F)F.O=C(O)C(F)(F)F (stereo unspecified),Percent Effect,"30.3 µM, […]",-42.21%
CNCC(=O)N1CC(c2cc(Nc3ncccn3)nc(C)n2)C1.Cl,Percent Effect,"30 µM, 30.03 µM",-14.51%
Cn1cnnc1C1CCCN(C(=O)c2cc(-c3ccccc3)on2)C1 (stereo unspecified),Percent Effect,"30 µM, 30.03 µM",-25.06%
CCN(CC)CCCNCc1cc2cccc(C)c2[nH]c1=O,Percent Effect,"30.3 µM, […]",-3.275%
CCN(CC)CCCNCc1cc2cc(C)cc(C)c2[nH]c1=O,Percent Effect,"30.3 µM, […]",66.62%
CCN(CC)CCCNCc1cc2cc(C)ccc2[nH]c1=O,Percent Effect,"30.3 µM, […]",-2.792%
Cc1cc(C(=O)NCCN2CCCCC2C)nn1C(C)(C)C (stereo unspecified),Percent Effect,"30 µM, 30.03 µM",-37.93%
Cl.O=C(Nc1cccc(CNCc2ccsc2)c1)C1CC1,Percent Effect,10 µM,-60.42%
COCc1cc(NCCCSc2nnc(C)s2)ncn1,Percent Effect,"30 µM, 30.03 µM",0.4948%
CNC(=O)CC1CC2(CCN(CC3CC3)CC2)Oc2ccccc21.O=C(O)C(F)(F)F (stereo unspecified),Percent Effect,"30.3 µM, […]",-8.019%
O=C(CCc1nc(-c2ccccc2)no1)N[C@H]1COC[C@@H]1N1CCCC1,Percent Effect,"30.3 µM, […]",62.68%
CCO[C@H]1COC[C@@H]1NC(=O)CCc1nc(-c2ccccc2)no1,Percent Effect,"30.3 µM, […]",-3.299%
CO[C@H]1CNC[C@@H]1NC(=O)CCc1nc(-c2ccccc2)no1,Percent Effect,"30.3 µM, […]",14.68%
COCCN1C(=O)[C@H]2CC[C@@H]1CN(S(=O)(=O)c1ccc(OC)cc1)C2,Percent Effect,"30.3 µM, […]",-80.52%
Cc1cc(NCCN2CCNC2=O)nc2cc3c(cc12)CCC3,Percent Effect,"30 µM, 30.03 µM",101.3%
Cc1cc(NCCS(C)(=O)=O)nc2cc3c(cc12)CCC3,Percent Effect,"30 µM, 30.03 µM",3.514%
Cc1cc(NCCNS(C)(=O)=O)nc2cc3c(cc12)CCC3,Percent Effect,"30 µM, 30.03 µM",12.23%
COc1cc(OC)c2nc(NCCN3CCNC3=O)cc(C)c2c1,Percent Effect,"30 µM, 30.03 µM",22.56%
COc1cc2nc(NCCN3CCNC3=O)cc(C)c2cc1OC,Percent Effect,"30 µM, 30.03 µM",57.38%
COc1cc2nc(NCCNS(C)(=O)=O)cc(C)c2cc1OC,Percent Effect,"30 µM, 30.03 µM",21.73%
Cc1cc(C(=O)N2CCn3cc(CN4CCOCC4)nc3C2)no1.O=C(O)C(F)(F)F,Percent Effect,"30.3 µM, […]",-304.6%
CN1CC(=O)N(c2ccsc2)CC12CCN(C(=O)CC1CCCC1)C2.O=C(O)C(F)(F)F (stereo unspecified),Percent Effect,"30 µM, 30.03 µM",8.203%
O=C(C[C@@H]1COC[C@H]2CN(C3CCCC3)C[C@@H]12)NCc1cccnc1.O=C(O)C(F)(F)F.O=C(O)C(F)(F)F,Percent Effect,"30.3 µM, […]",5.505%
Cc1noc(CN2CCC(Cc3ccc(F)cc3)CC2)n1,Percent Effect,"30.3 µM, […]",-2.984%
CN(C)C(=O)N1C[C@@H]2CC[C@H](C1)N(Cc1nnc(C3CC3)o1)C2,Percent Effect,"30 µM, 30.03 µM",-29.28%
CNc1cc(-c2ccc(COCCN)cc2)c2cc[nH]c2n1,Percent Effect,"30 µM, 30.03 µM",-16.28%
Nc1cc(-c2cc(O)cc(C(=O)O)c2)c2cc[nH]c2n1,Percent Effect,"30 µM, 30.03 µM",-9.984%
Cc1cnccc1-c1cc(NCCO)nc2[nH]ccc12,Percent Effect,"30 µM, 30.03 µM",-32%
CCCNCc1ccc(-c2cc(N)nc3[nH]ccc23)cc1,Percent Effect,"30.3 µM, […]",58.31%
CCNCCOc1ccc(-c2cc(N)nc3[nH]ccc23)cc1,Percent Effect,"30.3 µM, […]",21.45%
CCCNCc1ccc(-c2ccnc3[nH]ccc23)cc1,Percent Effect,"30.3 µM, […]",63.66%
CC(C)N1CCC(c2nc3ccc(-c4ccnn4C)cn3n2)CC1.O=C(O)C(F)(F)F,Percent Effect,"30.3 µM, […]",-11.51%
O=C(CC1CCCC1)N1CCC2(CCN2Cc2ccc(F)cc2)C1.O=C(O)C(F)(F)F (stereo unspecified),Percent Effect,"30.3 µM, […]",-0.9298%
CCc1nnc(CN(C)CC2CCCCC2)o1,Percent Effect,"30 µM, 30.03 µM",-20.72%
Cc1cnc(C(=O)N2CCc3ncnc(C)c3CC2)cn1,Percent Effect,"30 µM, 30.03 µM",54.93%
Cc1ncnc2c1CCN(C(=O)c1cnccn1)CC2,Percent Effect,"30.3 µM, […]",17.88%
Cc1ccc(C(=O)N2CCc3ncnc(C)c3CC2)cn1,Percent Effect,"30 µM, 30.03 µM",1.33%
CCNC(=O)N(C)C1CCN(Cc2ncc(C)c(OC)c2C)CC1,Percent Effect,10 µM,-34.27%
Cc1cc(C(=O)N2CCC3(CC2)CC(c2cccnc2)C(=O)N3)no1.O=C(O)C(F)(F)F (stereo unspecified),Percent Effect,"30 µM, 30.03 µM",-44.38%
COc1ccc(CCN2CC(NCc3ncc[nH]3)CC2=O)cc1 (stereo unspecified),Percent Effect,"30 µM, 30.03 µM",64.92%
O=C1CC(NCc2ccncc2)CN1CCc1cccc(Cl)c1 (stereo unspecified),Percent Effect,"30 µM, 30.03 µM",-25.97%
O=C1CC(NCc2ncc[nH]2)CN1CCc1cccc(Cl)c1 (stereo unspecified),Percent Effect,"30 µM, 30.03 µM",84.65%
Cc1ncc(CNC2CC(=O)N(CCc3ccc(F)cc3)C2)n1C (stereo unspecified),Percent Effect,"30 µM, 30.03 µM",23.38%
Cc1nc[nH]c1CNC1CC(=O)N(CCc2cccc(Cl)c2)C1 (stereo unspecified),Percent Effect,"30 µM, 30.03 µM",-48.22%
O=C1CC(NCc2ccccn2)CN1CCc1ccc(F)cc1 (stereo unspecified),Percent Effect,"30 µM, 30.03 µM",2.338%
CCN1CCN(C(C)CNC(=O)Nc2nc3ccccc3s2)CC1 (stereo unspecified),Percent Effect,"30.3 µM, […]",21.11%
Fc1ccc(CN2CCc3ncnc(C4CC4)c3CC2)cc1.O=C(O)C(F)(F)F,Percent Effect,"30 µM, 30.03 µM",-12.14%
Cc1ccc(O)c(-c2cc(NCCO)nc3[nH]ccc23)c1,Percent Effect,"30 µM, 30.03 µM",-9.914%
CC(=O)N1[C@H](CN(C)C)C[C@@H]2CN(C(=O)c3occc3C)CC[C@@H]21.O=C(O)C(F)(F)F,Percent Effect,"30.3 µM, […]",-4.239%
O=C(O)C(F)(F)F.O=S(=O)(C1CC1)N1CCO[C@H]2[C@@H](Oc3ncccc3F)CC[C@@H]21,Percent Effect,"30.3 µM, […]",-15.89%
CC(C)c1cn(CC(=O)NC2CC(=O)N(CCc3ccccc3)C2)nn1 (stereo unspecified),Percent Effect,"30.3 µM, […]",-9.844%
CCN(Cc1noc(CC(C)C)n1)Cc1ccccc1C,Percent Effect,"30.3 µM, […]",13.68%
CCN(Cc1noc(CC(C)C)n1)Cc1ccccc1C(=O)O,Percent Effect,"30.3 µM, […]",12.17%
CCN(Cc1noc(CC(C)C)n1)Cc1ccccc1Cl,Percent Effect,"30.3 µM, […]",100%
COc1cccc(CN2CCCC(c3nn(C)c4nccnc34)C2)c1.Cl (stereo unspecified),Percent Effect,"30.3 µM, […]",-9.344%
Cc1cnc(CN2C[C@H]3C[C@H](Oc4ccccc4)C[C@H]3C2)cn1,Percent Effect,"30.3 µM, […]",-12.87%
Cc1nc(COCc2cnc3n2CCN(C)C3C)cs1.O=C(O)C(F)(F)F (stereo unspecified),Percent Effect,"30.3 µM, […]",14.84%
Cc1nc(COCc2cnc3n2CCN(CC2CCC2)C3C)cs1.O=C(O)C(F)(F)F (stereo unspecified),Percent Effect,"30 µM, 30.03 µM",77.97%
Cc1nc(COCc2cnc3n2CCN(C2CCC2)C3C)cs1.O=C(O)C(F)(F)F (stereo unspecified),Percent Effect,"30 µM, 30.03 µM",-3.887%
O=C(NCc1ccco1)[C@H]1C[C@@H]2CCN(c3cccc(F)c3)C[C@H]2O1.O=C(O)C(F)(F)F,Percent Effect,"30.3 µM, […]",0.588%
COc1ccc(-c2nc(CN3CCCC(OC)C3)c(C)o2)c(F)c1 (stereo unspecified),Percent Effect,"30.3 µM, […]",99.32%
CCCOC1CCCN(Cc2nc(-c3ccc(F)cc3F)oc2C)C1 (stereo unspecified),Percent Effect,"30.3 µM, […]",19.33%
COCc1ncn(Cc2nc(-c3ccc(OC)cc3F)oc2C)n1,Percent Effect,"30.3 µM, […]",-22.44%
Cc1nnc(CN2C[C@H]3CC[C@@H]2CN(C2Cc4ccccc4C2)C3)o1,Percent Effect,"30 µM, 30.03 µM",19.71%
COCC1N(C(=O)c2ccco2)[C@H]2CC[C@]1(O)CC2 (stereo partly specified),Percent Effect,"30.3 µM, […]",-31.26%
O=C(NCC1CC1)[C@H]1C[C@@H]2CN(S(=O)(=O)Cc3ccccc3)C[C@H]1O2,Percent Effect,"30 µM, 30.03 µM",-18.74%
O=C(NCC(F)(F)F)NC1CCCc2c1cnn2CCO (stereo unspecified),Percent Effect,"30 µM, 30.03 µM",3.56%
O=C(NCC1CCCCC1)NC1CCCc2c1cnn2CCO (stereo unspecified),Percent Effect,"30 µM, 30.03 µM",-28.76%
O=C(NC1CCCCC1)NC1CCCc2c1cnn2CCO (stereo unspecified),Percent Effect,"30 µM, 30.03 µM",61.21%
